The list is not random: actives were taken first. Their share in the collection is about 2.9%.
ClpP mod = qHTS Assay for Activators of ClpP. AID 651965, 2013. purified B. subtilis ClpP, FRET peptide cleavage, 20 min. ATP-dependent Clp protease proteolytic subunit (Bacillus subtilis (strain 168)), P80244. actives 1.9% (n = 340,000). Potency, µM (top dose mostly 57.5 µM), inactives show at the top dose activity change, negative = active; active = well fitted falling curve with a large enough effect; inconclusive = small, poorly fitted or top-dose-only effect; inactive = no such curve, though single readings can be large or run the other way; note: potency is the fitted concentration of half-maximal effect; the source files actives as falling curves though it sought activators and does not explain the sign; nearly all actives have a fitted effect of over 65% in size
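Buffer: 100 mM Tris/HCl pH8, 100 mM KCl, 0.05% low protease BSA, 2.5% glycerol, 0.01% Tween-20. ClpP 10 microg/mL final; 20 min RT; delta FRET normalized to ADEP and DMSO controls.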
p53 reactivator = restores transcriptional activity of mutant p53; H1299 p53-A138V BP100-luciferase reporter, luminescence, 24 h; Potency, µM (series often up to 92.2 µM), for the others: at the top dose activity change, positive = activation, actives largely listed as activators; actives 0.063% (n = 320,000); AID 504706; note: potency is the fitted concentration of half-maximal effect; % of control where 0% means no effect; nearly all actives have a fitted effect of over 45% in size
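p53-null H1299 cells stably carrying temperature-sensitive p53-A138V and a BP100-luciferase reporter were pinned with compounds (4-point, 1:5 series) and held 24 hrs at 37 deg C. Luminescence was read 10 min after detection reagent.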
GLP1R cytotox = cytotoxic in the GLP-1 receptor inverse agonist counter-screen. HEK293 cAMP-luciferase reporter cells, luminescence, 24 h. Potency, µM (series often up to 38.3 µM), inactives show at the top dose activity change, negative = inhibition, actives largely listed as inhibitors. actives 0.13% (n = 410,000);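 note: loss of luciferase light is scored as toxicity; potency is the fitted concentration of half-maximal effect; % is set by controls: 0 for no effect and ±100 for the full control effect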
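Cells in DMEM/10% Nu serum/1% pen-strep, 1536-well format. Pre-incubated 12 h, dosed with 23 nL compound, incubated a further 24 h. Luciferase detection, 12 min at room temp, luminescence.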
LDHA block = inhibitors of human lactate dehydrogenase A; P00338; activity change, % (values are at about 110 or 230 µM); actives 0.15% (n = 480,000); purified LDHA, NADH/diaphorase-resazurin fluorescence; stronger effect = lower value; AID 1347041; in the data active = activity change below about -30%; inconclusive = mostly about -25% to -30%;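 note: plate controls were DMSO wells for no effect and wells without enzyme for full effect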
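Enzyme activity of human lactate dehydrogenase 5 (2 nM; 0.06 mM NADH, 0.2 mM pyruvate, 5 min, RT) is measured via a resazurin/diaphorase fluorescence readout of residual NADH.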
GLP-1R inv ag = acts as inverse agonist at human GLP-1 receptor | P43220 | HEK293 GLP-1R CRE-luciferase, luminescence, 24 h; GLP-1R form is constitutively active | Potency, µM (titrated, usually from 38.3 µM), for inactives: at the top dose activity change, negative = inhibition, actives largely listed as inhibitors | actives 1.6% (n = 410,000) | AID 624417; note: potency is the fitted concentration of half-maximal effect; % is set by controls: 0 for no effect and ±100 for the full control effect; nearly all actives have a fitted effect of over 55% in size
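Seeding at 200 cells/uL, 12 h culture, 24 hr compound treatment, then luciferase reagent and a luminescence read; cells are HEK293 stably expressing a constitutively active GLP-1R plus cAMP-responsive luciferase.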
GLP-1R agonist = activates the human GLP-1 receptor; HEK293 GLP-1R CRE-luciferase, luminescence, 4-6 h; cells express a hypersensitive GLP-1R form; AID 624172; P43220; Potency, µM (highest dose often 45.6 µM), inactives show top-dose activation, actives largely listed as activators; actives 0.007% (n = 380,000); note: potency is the fitted concentration of half-maximal effect; % of control where 0% means no effect
Starred values were filed as active, the others as inactive; ? = inconclusive; . = not tested or not shown; ! = repeats disagree; [ ] = remark or other dose. Unless noted, calls come from the whole dose curve; as a rule, active = well fitted curve in the direction sought with a large enough effect; inconclusive = small, poorly fitted or top-dose-only effect, or another doubt; inactive = no such curve, though single readings can be large; an effect the other way counts as inactive or inconclusive.

SMILES	ClpP mod	p53 reactivator	GLP1R cytotox	LDHA block	GLP-1R inv ag	GLP-1R agonist
O=S(=O)(c1ccc(Cl)c(NC(=S)N/N=C/c2c(F)cccc2F)c1)N1CCOCC1	.	0.4%	?	1.2	2.51µM*	14.9%
CCc1sc(C(=O)N2CCc3ccccc32)cc1C	-2.8%	-2.1%	-3.9%	-5.6	?	2.2%
CCCNC(=O)c1ccc2c(c1)sc1nc(-c3ccc(C)cc3)cn12	31.6µM*	.	-12.4%	-3.4	56.1%	.
COc1ccccc1NC(=O)CSc1nccc(-c2ccc(OC(F)F)cc2)n1	.	.	.	6.0	.	.
CC(=O)c1c(C)[nH]c(C(=O)Nc2ccc(C)cn2)c1C	-0.5%	-9.9%	-7.3%	0.5	5.62µM*	-12.6%
COc1nc(-c2ccc(Cl)cc2)ccc1-c1noc(-c2ccco2)n1	-23.1%	6.5%	28.2%	-36.9*	50.2%	-12.1%
N#Cc1nc(-c2ccc(OCc3ccccc3)cc2)oc1N1CCCCC1	.	.	.	8.5	.	.
O=C(CN1C(=O)NC2(CCCC2)C1=O)NCCN1C(=O)S/C(=C\c2ccccc2F)C1=O	31.6µM*	0.2%	3.9%	-7.9	-7.7%	-4.1%
COc1ccc(CCN2CC(O)=C(c3nc(C)cs3)C2=N)cc1OC	0.2%	2.6%	2.7%	3.6	0.0%	0.2%
CN(C)CC(=O)Nc1ccc(Oc2ccc(Cl)cc2)cc1	.	-2.5%	9.4%	-14.4	5.01µM*	15.3%
S=C(NCCSCc1ccc(Cl)cc1Cl)Nc1ccccc1	-2.3%	-6.5%	-8.0%	-2.7	3.55µM*	-0.3%
O=C(O)c1c(-c2ccccc2)oc2ccc(O)cc12	3.6%	-3.5%	5.2%	-5.9	-2.5%	-0.9%
Cc1cccnc1NC(=O)Nc1cccc2ccccc12	25.1µM*	6.1%	-4.5%	17.6	14.4%	-2.7%
CCc1ccccc1NC(=O)Cn1nnc2sc3c(c2c1=O)CCC(C(C)(C)C)C3 (configuration not stated)	-4.6%	.	-13.6%	-1.5	11.2µM*	.
Cc1ccc(OCCCC(=O)N2CCOCC2)cc1	10µM*	1.7%	-6.0%	0.4	6.9%	-6.9%
O=C(CCl)N(C1CCCC1)C1CCS(=O)(=O)C1 (configuration not stated)	.	-21.7%	6.2%	-3.6	4.47µM*	-1.7%
O=C(OCC(=O)N1CCCCCC1)c1ccc(S(=O)(=O)N2CCOCC2)cc1	.	-0.9%	-3.8%	-3.3	-8.4%	5.3%
Cc1ccc(NC(=O)c2cc(S(=O)(=O)N3CCCc4ccccc43)ccc2F)cc1F	-4.9%	.	9.1%	4.0	12.6µM*	.
O=C(CSc1ccccc1C(=O)N1CCN(c2ccccc2)CC1)N1CCCC1	-1.3%	-3.4%	1.9%	1.0	-9.2%	-3.1%
C/C(=N\Nc1nc2ccccc2[nH]1)c1cc2ccccc2o1	0.2%	12.9%	?	-5.9	?	-0.3%
COc1ccc2oc(C(=O)NN3C(C)CCCC3C)c(C)c2c1 (configuration not stated)	.	-0.8%	-3.8%	-0.8	-12.1%	2.7%
O=C(O)C1=CCC(c2ccc(Cl)c(Cl)c2)N(S(=O)(=O)c2ccc(F)cc2)C1c1cccc(F)c1 (configuration not stated)	0.9%	.	-14.6%	-5.4	?	.
CC(=O)N1N=C(c2ccc3ccccc3c2)OC1(C)C	13.8%	13.9%	-5.2%	1.0	?	-1.0%
COc1ccc(CNC(=O)CSc2nc(-c3ccccc3)cc(-c3cccs3)c2C#N)cc1	?	3.0%	-6.5%	0.7	1.5%	-9.6%
O=C(c1ccc(OC2CCN(Cc3ccc(F)cc3)CC2)cc1)N1CCCC1	-2.0%	-22.1%	-3.1%	-5.9	?	-2.8%
SMILES	ClpP mod	p53 reactivator	GLP1R cytotox	LDHA block	GLP-1R inv ag	GLP-1R agonist
CC(C)(C)c1cc(NC(=O)COC(=O)c2ccccc2)n(-c2ccccc2)n1	-4.2%	.	2.8%	-9.0	?	3.5%
CCN(CC)c1ccc(N=Nc2nn(C)c(C)c2[N+](=O)[O-])cc1	1.9%	?	4.47µM*	1.0	6.4%	18.1%
CCc1c(C)nc(SCC(=O)N2C(C)CCCC2C)[nH]c1=O (configuration not stated)	.	-5.2%	1.6%	-2.4	?	10.6%
CCOc1ccccc1Oc1coc2cc(O)ccc2c1=O	31.6µM*	?	26.2%	-1.8	8.6%	13.5%
CCN1CCN(c2ccc(Nc3ccnc4ccccc34)cc2)CC1	-1.3%	-4.2%	-16.5%	0.0	3.55µM*	-4.6%
C=CCn1c(SC(C)C(=O)Nc2ccc(F)c(F)c2F)nnc1C1CC1 (configuration not stated)	.	-9.0%	9.2%	-7.5	6.2%	5.9%
CCc1ccccc1OCCSc1nnc(-c2cc(OC)c(OC)c(OC)c2)o1	25.1µM*	.	-7.9%	-5.3	?	.
Cc1ccc(C)c(S(=O)(=O)N2CCCC2CNC(=O)C(=O)Nc2ccccc2)c1 (configuration not stated)	-2.0%	.	1.8%	-9.8	?	-1.0%
CC(c1ccccc1)N(CCC(c1ccccc1)C1CCOC(C)(C)C1)C(=O)c1ccco1 (configuration not stated)	1.3%	-17.4%	-11.4%	0.7	10µM*	-38.9%
O=c1c2oc3ccccc3c2n(Cc2ccccc2F)c(=O)n1Cc1ccc2c(c1)OCO2	25.1µM*	.	-17.5%	-6.1	1.2%	.
O=C(Nc1ccc(Cl)cc1)c1cc2c(-c3ccccc3)nn(-c3ccccc3)c2s1	?	.	-3.5%	-13.7	2.9%	-0.1%
